The full ranking holds about 33,000 sequences; the median of “E-score (-0.5 to 0.5)” is about -0.015, and the highest 2% start at about 0.3. The sample holds the highest values, similar sequences and a random draw of the others, so the mix is not that of the screen.
molecular target: T1, Abf1 (UniProt P14164); assay: PBM E-score (8-mer binding enrichment) (E-score (-0.5 to 0.5)); higher = stronger / more preferred TF binding; conditions: protein concentration: 200 nM; construct: GST-full length
T1 sequence: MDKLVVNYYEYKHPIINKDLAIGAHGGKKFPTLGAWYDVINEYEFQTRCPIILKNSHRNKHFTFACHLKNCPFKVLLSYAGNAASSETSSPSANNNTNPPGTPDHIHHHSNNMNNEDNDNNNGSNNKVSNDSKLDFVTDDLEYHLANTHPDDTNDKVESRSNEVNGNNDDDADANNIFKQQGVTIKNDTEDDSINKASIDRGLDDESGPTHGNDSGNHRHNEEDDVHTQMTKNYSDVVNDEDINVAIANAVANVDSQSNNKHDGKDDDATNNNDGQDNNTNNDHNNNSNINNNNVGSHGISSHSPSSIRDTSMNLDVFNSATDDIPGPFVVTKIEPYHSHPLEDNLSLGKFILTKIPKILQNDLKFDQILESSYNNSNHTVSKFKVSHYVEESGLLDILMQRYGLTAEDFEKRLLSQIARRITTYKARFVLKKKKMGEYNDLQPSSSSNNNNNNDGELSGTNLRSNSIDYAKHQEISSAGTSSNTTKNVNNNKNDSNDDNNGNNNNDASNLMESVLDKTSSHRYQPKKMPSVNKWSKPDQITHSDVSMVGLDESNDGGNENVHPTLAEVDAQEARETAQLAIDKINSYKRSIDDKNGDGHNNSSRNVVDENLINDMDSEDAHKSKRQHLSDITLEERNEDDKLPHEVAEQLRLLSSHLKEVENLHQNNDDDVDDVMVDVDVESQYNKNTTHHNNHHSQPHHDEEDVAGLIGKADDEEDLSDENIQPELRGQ
Experimental: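 Universal 'all 10-mer' protein binding microarrays (Agilent AMADID 015681) probed with GST-tagged S. cerevisiae TFs (full-length or DBD) made by in vitro transcription/translation (PURExpress), about 100-200 nM. Bound TF was detected with fluorescent anti-GST. Each ungapped 8-mer (which stands for itself and its reverse complement) is scored by the PBM enrichment score (E-score), a modified Wilcoxon-Mann-Whitney statistic from -0.5 to +0.5, computed with the Universal PBM Analysis Suite. Scale: above 0.35 generally sequence-specific binding.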

Row | Sequence | PBM E-score
1 | CTACATAA | -0.118
2 | CGTCTTTC | 0.0707
3 | AGGTGAGG | 0.115
4 | GCCGTACC | 0.356
5 | ACCCTAGG | -0.07
6 | AGGGGACA | -0.0441
7 | TAAGGAAA | -0.0606
8 | ACAGCTAG | -0.181
9 | ATGGTACA | -0.0607
10 | GTTCGAAC | 0.21
11 | AGCAGGTG | -0.0258
12 | CTACGGTA | 0.138
13 | TACCGTCA | 0.262
14 | ACCTTTAC | -0.0849
15 | GTGTGACA | 0.116
16 | TTACGTAA | 0.196
17 | CCATTCGG | -0.0195
18 | GGTGATAC | 0.186
19 | ATTAGTGG | 0.1
20 | CCTATGCA | 0.018
21 | ATTTATGA | 0.229
22 | AAGGCTTA | -0.214
23 | CGCGCCTC | -0.14
24 | GATTGTCA | 0.268
25 | GTCGTCAA | 0.222

Row | Sequence | PBM E-score
26 | ATAAGATG | 0.201
27 | CAGATCAC | 0.284
28 | CTCAGCCA | -0.0785
29 | TCGGCGAA | 0.00757
30 | GTTTATTA | 0.0803
31 | CGTTCGAC | 0.122
32 | TAGACGAA | 0.338
33 | GTGGACAC | -0.0874
34 | CGCATCAA | 0.081
35 | ACGTACGA | 0.335
36 | GAATGCCC | -0.0158
37 | GGACGACA | 0.299
38 | ATCCACAA | -0.138
39 | ACGTTTAA | 0.245
40 | TATTTCGA | 0.272
41 | ACCGCTGA | -0.057
42 | TGACATCA | 0.274
43 | CAAATGAA | -0.155
44 | AGTACTCA | -0.0128
45 | GCGTGCGA | -0.0331
46 | AGCGTCAA | -0.00287
47 | CTATGTCC | -0.022
48 | AATGTCAC | 0.416
49 | AACGGAAT | 0.15
50 | CTATCATA | 0.143

Row | Sequence | PBM E-score
51 | ACCCTACT | -0.231
52 | ATACGGTC | 0.26
53 | CCACCTAG | -0.225
54 | ACCCAGAA | -0.0336
55 | AATCGTAA | 0.145
56 | CACAACGC | -0.174
57 | AACCCTAA | 0.00952
58 | ACAAAGTC | 0.0656
59 | CGTGCCAG | 0.148
60 | AGCTTGAA | -0.106
61 | TAATATGA | 0.261
62 | ACATCCTA | 0.0617
63 | AGTGATAT | 0.442
64 | GCCACGAA | 0.0988
65 | AGCCGTCC | 0.0251
66 | AGCGAGAT | 0.0588
67 | CTGATGAC | 0.203
68 | CGTCACTA | 0.374
69 | CCTGTCAC | 0.149
70 | CGGTGACA | 0.399
71 | ATTGACGG | 0.211
72 | GATTGGGA | -0.197
73 | GCCCCTTA | -0.138
74 | GAAACCGC | -0.15
75 | CTCGTCAG | 0.182

Row | Sequence | PBM E-score
76 | ACGGCGCC | 0.184
77 | GTATACGA | 0.242
78 | ACCCGGAG | -0.0473
79 | GATGATAA | 0.36
80 | GGGATACA | -0.0572
81 | ACGAAGGA | 0.0584
82 | AGATGACA | 0.316
83 | CCAGTCTA | -0.227
84 | AAACCGCG | -0.0683
85 | CCAGCACA | -0.0686
86 | AGTACCGG | -0.202
87 | AATTGTCA | 0.335
88 | CCACGAAA | 0.216
89 | CGGGATGA | 0.0791
90 | CATTATCC | 0.262
91 | TGATATCA | 0.34
92 | CACGACAA | 0.25
93 | ACGGCAAT | 0.277
94 | AACCGGTT | 0.0655
95 | AGTATAAC | 0.194
96 | GGAATACA | -0.0854
97 | AAATCACT | 0.374
98 | ACTCTTAA | -0.0406
99 | CCGCACGG | 0.0967
100 | AGATCACT | 0.437

Row | Sequence | PBM E-score
101 | GTGATAAA | 0.412
102 | CTTCACGA | 0.2
103 | AGCAGGCA | -0.114
104 | CTCCCGGA | -0.117
105 | AATACTTC | -0.0521
106 | GATAGAAC | 0.0502
107 | CCTGGCCA | -0.161
108 | ACACCAAT | 0.0514
109 | ATCTGAAG | -0.1
110 | CGTGACGA | 0.351
111 | ACTTCGCA | 0.0373
112 | AGTACAAG | 0.0462
113 | ATGCCACC | -0.148
114 | GCGTAAAA | 0.103
115 | ACTTATCA | 0.231
116 | ACACCGTA | 0.0493
117 | AGCGAGAA | -0.0126
118 | GAACACAA | -0.0576
119 | CTCACTCA | 0.0709
120 | ATAAATAA | 0.246
121 | AACACCAC | 0.00166
122 | GTCTCAAA | 0.161
123 | CGTGACAG | 0.319
124 | GCATGTCA | 0.225
125 | GATTGGTA | 0.109

Row | Sequence | PBM E-score
126 | ACGTATGG | 0.136
127 | CATCGTGC | 0.314
128 | TAACTCTA | -0.0858
129 | CACACGAC | 0.295
130 | AATCGTCC | 0.168
131 | AACGTGCA | 0.0844
132 | TGACGACA | 0.361
133 | ATGATCTA | 0.297
134 | CGATAAAA | 0.285
135 | TCGTACGA | 0.455
136 | GATCGACC | -0.0655
137 | CTACGTCA | 0.146
138 | CCAACAGG | -0.363
139 | AGACAAGC | -0.0992
140 | ATGCATAC | 0.0289
141 | CCGATCCG | -0.0938
142 | CCGGTTCC | -0.286
143 | ATCACTCC | 0.345
144 | CATTATCG | 0.0198
145 | CCGCACGC | -0.186
146 | GGCCATCA | -0.255
147 | CAAGTGAC | 0.242
148 | AGTAGAGC | -0.168
149 | CTAACGAC | 0.263
150 | GCAACTCC | -0.257

Row | Sequence | PBM E-score
151 | GATATAAA | 0.22
152 | CTCGTCAC | 0.336
153 | CGTCGTCA | 0.24
154 | CGTCGTAG | 0.192
155 | ATGACTAA | 0.146
156 | ATACTTTA | 0.094
157 | CCCGTATA | 0.289
158 | TAATGACA | 0.376
159 | GGCCCGTA | 0.0104
160 | CCGCCATC | -0.26
161 | GAGAGGCA | -0.176
162 | CGTGTAAC | 0.237
163 | GATCGGGC | -0.195
164 | ATTGCACA | 0.0349
165 | ATGTTCTG | 0.093
166 | AAATGATC | 0.228
167 | GCGTGACA | 0.369
168 | GAATGATA | 0.397
169 | GCAGACCC | -0.286
170 | CTCCTCCC | -0.201
171 | AAATGACA | 0.358
172 | CGGCCCGC | -0.121
173 | ACGTCACG | 0.326
174 | CAGCTTCG | 0.0552
175 | ACAGAATC | -0.0766

Row | Sequence | PBM E-score
176 | ATTACGTA | 0.372
177 | ATCGTTTA | 0.321
178 | AGGGAAGC | -0.197
179 | GATTATTA | 0.0366
180 | ATCATTAC | 0.262
181 | CGTATTTC | 0.316
182 | AGAATGAG | -0.157
183 | ACGACGAT | 0.315
184 | ACGTCGAA | 0.163
185 | GTGTCGGA | 0.0611
186 | ATAAATTA | 0.362
187 | GGCATCAC | 0.0726
188 | GTGGTCAA | 0.0649
189 | TACACTAA | 0.114
190 | ATACGACA | 0.296
191 | CTTATCAC | 0.369
192 | GGTGATAA | 0.404
193 | GACGAAAC | 0.344
194 | ACTTCGTG | 0.0796
195 | CACCTCGC | -0.0945
196 | ATGATATA | 0.403
197 | GACGGGAC | -0.171
198 | GCCTTACC | -0.255
199 | ACAATGAC | 0.107
200 | CCACTACA | -0.0773

Row | Sequence | PBM E-score
201 | ACTGTATG | -0.184
202 | GCTGATAA | 0.0596
203 | CACGAACA | 0.186
204 | CGGCAGAG | -0.193
205 | AAAAACGT | 0.0618
206 | GTCACGAA | 0.402
207 | ACCTTTTG | -0.00807
208 | AGTATGAA | 0.135
209 | GCAGTTAA | -0.0142
210 | GCAGTGAC | 0.15
211 | CATCACCA | 0.176
212 | GCGTGGAA | -0.105
213 | ACGATCGT | 0.319
214 | CAGGGCCA | -0.227
215 | CCCCAACG | -0.0545
216 | GTTGATGA | 0.283
217 | ACCGCTCA | 0.0985
218 | GTGCCTTA | 0.0147
219 | ACCGTGCG | 0.315
220 | CCTATTCC | -0.139
221 | TGACTTAA | 0.061
222 | GACATCAC | 0.352
223 | CACGGCGC | 0.139
224 | AGTTATAT | 0.16

Reference: the supplement of paper PMC3334620
